This note sets out measurements from PubChem BioAssay (NCATS).

The subject of assay [1] is Zika virus NS2B-NS3 protease (unlinked complex). Put plainly: Primary screen GU Rhodamine qHTS for Zika virus inhibitors: Unlinked NS2B-NS3 protease assay (AID 1347159). Note: nearly all actives have a fitted effect of over 60% in size. The procedure, abridged: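 Buffer 10 mM Tris-HCl pH 8.0, 0.01% Tween 20. Unlinked protease 25 nM; compound preincubation 15 min, RT, protected from light. Substrate Rhod110, 1.5 microM; ~15% conversion in 15 min.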

In assay [2] the test system is Zika virus NS2B-NS3 protease (linked construct). Description: Primary screen NINDS Rhodamine qHTS for Zika virus inhibitors (AID 1347160). Note: nearly all actives have a fitted effect of over 55% in size. The essentials: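 Aprotinin served as in-plate control. Conditions: 25 nM linked NS2B-NS3, pH 8.0 Tris buffer, titrated compounds, 15 min preincubation and 15 min reaction with 1.5 microM Rhod110 substrate at room temperature.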

Results filed as inconclusive are left out. Values without a mark were called inactive. Active and inactive are the calls of the source. Calls come from the whole dose curve; as a rule, active = well fitted inhibition curve with a large enough effect; inconclusive = small, poorly fitted or top-dose-only effect; inactive = no such curve, though single readings can be large or run the other way.
% is set by controls: 0 for no effect and ±100 for the full control effect.

Turning to `C[C@@H]1O[C@@H](O[C@H]2[C@H](OC(=O)[C@]34CCC(C)(C)C[C@H]3C3=CCC5[C@@]6(C)C[C@H](O)[C@H](O[C@@H]7O[C@H](CO)[C@@H](O)[C@H](O)[C@H]7O)[C@](CO)(C(=O)O)C6CC[C@@]5(C)[C@]3(C)C[C@H]4O)OC[C@H](O)[C@@H]2O)[C@H](O)[C@H](O)[C@H]1O[C@@H]1OC[C@@H](O)[C@H](O[C@@H]2OC[C@](O)(CO)[C@H]2O)[C@H]1O` (some centres undefined), the figures for the activity change, negative = inhibition in assay [1] and in assay [2] were 10.7% [at 19.1 µM] and 31.9% [at 10.7 µM], respectively.
For the molecule `O=C(Nc1ccccc1Cl)c1cnc2ccc(C3CCNCC3)cn12`, the Potency result in assay [1] and in assay [2] was “inactive” each time.
Regarding `C=CC(=O)N1CCCN(c2cc(NCCC(=O)O)nc(-c3ccccn3)n2)CC1`, the Potency result in assay [1] and in assay [2] was “inactive” in each case.
For the molecule `O=C(C1CCCCC1)N(CCN1CCN(c2ccccc2O)CC1)c1ccccn1`, the Potency result in assay [1] and in assay [2] was “inactive” in each case.
As to `COC1=CC(=O)O/C1=C(/OC)[C@@H]1O[C@H]1c1ccccc1`, the Potency result in assay [1] and in assay [2] was “inactive” each time.
Regarding `O=C(CN1C2=NCCN2c2ccccc21)c1ccc(-c2ccccc2)cc1`, the Potency entry in assay [1] and in assay [2] was “inactive” in each case.
`O=C(NCc1ccccc1-c1ccccc1C(=O)NCCc1ccccn1)OCc1ccccc1`: the Potency entry in assay [1] and in assay [2] was “inactive” in each case.
As to `COc1ccc(Cl)c(Nc2ncnc3cc(OCC4CCN(C)CC4)c(OC)cc23)c1`, the Potency entry in assay [1] and in assay [2] was “inactive” throughout.
Regarding `C=C1CCC2C(C)(C(=O)O)CCCC2(C)C1CCC1=CCOC1=O` (centres undefined), the Potency entry in assay [1] and in assay [2] was “inactive” each time.
As to `NS(=O)(=O)c1ccc(N2CCN(CC[C@@H]3OCCc4ccccc43)CC2)cc1`, the Potency entry in assay [1] and in assay [2] was “inactive” each time.
As for `O=C(Nc1ccc2[nH]nc(-c3ccncc3)c2c1)[C@@H]1CCN(CC(=O)N2CCN(c3ccc(-c4ncccn4)cc3)CC2)C1`, the Potency entry in assay [1] and in assay [2] was “inactive” throughout.
Consider `CCOc1ccc(Cc2nc(-c3c(C)nc4ccccn34)cs2)cc1`, for which the Potency entry in assay [1] and in assay [2] was “inactive” in each case.
Consider `CCN(CC)C(=O)C(c1ccccc1)N1CCN(c2ccc(NC(=O)c3ccccc3-c3cccnc3)cc2F)CC1` (centres undefined), for which the Potency result in assay [1] and in assay [2] was “inactive” throughout.
For the molecule `COc1ccc(CN2CCN(C(=O)CCNC(=O)c3ccc(C(C)(C)C)cc3)CC2)cc1`, the Potency result in assay [1] and in assay [2] was “inactive” in each case.
Take `C=CCc1ccc(OC(C)Cc2ccc(OC)c(OC)c2)c(OC)c1` (centres undefined): the Potency entry in assay [1] and in assay [2] was “inactive” in each case.
As for `CCOC(=O)c1csc(Nc2ccc(Cl)cc2)n1`, the Potency entry in assay [1] and in assay [2] was “inactive” each time.
For `O=C1Nc2nc(-c3c(O)cccc3OCC3CC3)cc([C@@H]3CCCNC3)c2CO1`, the Potency entry in assay [1] and in assay [2] was “inactive” throughout.
On to `Cc1cccc(CC(=O)N2CCc3c2ccc(-c2cn(C)c4ncnc(N)c24)c3F)n1`, for which the Potency entry in assay [1] and in assay [2] was “inactive” throughout.
With `OC(c1ccc(-c2ccc(CN3CCN(Cc4ccncc4)CC3)cc2)c(F)c1)(C(F)(F)F)C(F)(F)F`, the Potency entry in assay [1] and in assay [2] was “inactive” in each case.
Consider `Nc1nc(O)c(C2=C3C(=Nc4ccccc43)C(=O)NCC2)[nH]1`, for which the Potency result in assay [1] and in assay [2] was “inactive” throughout.
In the case of `C[C@@H]1CCCN1CCc1cc2cc(-c3ccc(C#N)cc3)ccc2o1`, the Potency entry in assay [1] and in assay [2] was “inactive” in each case.
In the case of `COc1ccc2cc3c(NC(=O)c4ccco4)nn(C)c3nc2c1`, the Potency entry in assay [1] and in assay [2] was “inactive” in each case.
For `O=C(c1cc(Cc2n[nH]c(=O)c3ccccc23)ccc1F)N1CCCNCC1`, the Potency entry in assay [1] and in assay [2] was “inactive” each time.
On to `C=C1C(=O)OC2/C=C(\CO)CC/C=C(\C=O)C(OC)C(OC(=O)C(C)CC)C12` (centres undefined), for which the Potency result in assay [1] and in assay [2] was “inactive” throughout.
Take `COc1ccccc1N1CCN(c2ncnc3n[nH]c(Br)c23)CC1`: the Potency result in assay [1] and in assay [2] was “inactive” in each case.
Regarding `Cc1ccc(F)cc1S(=O)(=O)N[C@@H]1CCN(Cc2ccc(OC(C)C)cc2)C1`, the Potency entry in assay [1] and in assay [2] was “inactive” throughout.
With `Cc1cn(CCN2CCN(c3ccccc3-c3cc(C#N)cc(C(=O)NCCCN4CCCC4)c3)CC2)c2ccccc12`, the Potency entry in assay [1] and in assay [2] was “inactive” each time.
With `COC(=O)C[C@H]1[C@]2(C)C3=C(C)[C@H](c4ccoc4)C[C@H]3O[C@@H]2[C@H](O)C2[C@](C)(C(=O)OC)C=CC(=O)[C@@]21C` (some centres undefined), the Potency entry in assay [1] and in assay [2] was “inactive” throughout.
In the case of `O=C(Nc1ccc(-c2ccnc(Nc3ccc(N4CCOCC4)cc3)n2)cc1)C1CCCN1` (centres undefined), the Potency result in assay [1] and in assay [2] was “inactive” each time.
As to `O=S(=O)(Nc1ccccc1N1CCCCC1)c1ccc(Cl)s1`, the Potency result in assay [1] and in assay [2] was “inactive” throughout.
With `COc1cccc(-c2cc(F)ccc2C2Cc3nc(N)nc(C)c3C(=O)N2)n1` (centres undefined), the Potency entry in assay [1] and in assay [2] was “inactive” throughout.
For `O=C(NCCN1CCC(n2c(=O)[nH]c3ccccc32)CC1)c1ccc2ccccc2c1`, the Potency result in assay [1] and in assay [2] was “inactive” each time.
